From PubChem
Sampled rows, rich in hits. Any-hit rate of the full collection: about 1%.
RXFP1 antagonist = antagonists of human relaxin receptor RXFP1. HEK293-RXFP1, relaxin-stimulated cAMP HTRF, 30 min; hits give low values. Q9HBX9. AID 1259400. 350,000 compounds, 0.59% hits. activity change, negative = inhibition, % at 57.5 µM;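 active = activity change of -60% or lower, but not beyond a set lower limit; inconclusive = change between -60% and -40%, or beyond the set limit; inactive = change above -40%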; note: % is set by controls: 0 for no effect and ±100 for the full control effect
gsp ag = gsp mutant agonism | Potency, µM (series often up to 76.9 µM), for the others: top-dose activation (cAMP increase), hits mostly activators | gsp mutant cells, cAMP HTRF, 30 min | 340,000 compounds, 0.13% hits; active = well fitted activation curve with a large enough effect; inconclusive = small, poorly fitted or top-dose-only effect, or another doubt; inactive = no such curve, though single readings can be large or run the other way; cell line not stated here;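 note: phosphodiesterase inhibitor Ro 20-1724 added with compounds to block cAMP breakdown; potency is the fitted concentration of half-maximal effect; nearly all actives have a fitted effect of over 60% in size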
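Cells in DMEM/10% FBS with G418 were pretreated with compounds in DMSO plus […] (300 uM stock) for 30 min at 37C. cAMP was measured by HTRF (cAMP-d2 plus anti-cAMP antibody-K) after 30 min at room temperature.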
gsp antagonist = gsp mutant antagonism | 340,000 compounds, 0.4% hits | Potency, µM (series often up to 76.9 µM), for inactives: at the highest dose activity change, negative = inhibition, usual class: inhibitors | gsp-mutant cells, cAMP HTRF, 30 min; calls by dose curve; cell line not stated here;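 note: intracellular cAMP measured with PDE inhibitor Ro 20-1724 present during compound exposure; potency is the fitted concentration of half-maximal effect; % is set by controls: 0 for no effect and ±100 for the full control effect; nearly all actives have a fitted effect of over 65% in size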
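Measurement of cellular cAMP by homogeneous time-resolved fluorescence following a 30 min compound exposure at 37C. The PDE inhibitor […] was present throughout; the assay buffer was DPBS with 0.05% BSA and 0.005% Tween 20.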
RXFP1 agonist = RXFP1 (human) receptor agonism | AID 2676 | 370,000 compounds, 0.3% hits | Q9HBX9 | HEK293T-RXFP1 cAMP TR-FRET, 30 min; response scale: percent of porcine relaxin response, buffer zero | Potency, µM (top dose mostly 57.5 µM), without a hit: top-dose activation, usual class: activators; note: potency is the fitted concentration of half-maximal effect; % is set by controls: 0 for no effect and ±100 for the full control effect; nearly all actives have a fitted effect of over 60% in size
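HEK293T cells stably expressing RXFP1 were pretreated with the PDE4 inhibitor Ro 20174, exposed to compounds for 30 min at 37C, lysed, and cAMP was read by TR-FRET. Data normalized to buffer (basal) and 29 nM porcine relaxin (100%).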
PTHR1 ag = agonists of human PTHR1 parathyroid hormone receptor | Q03431 | HEK293 GP2 PTHR1 cells, GloSensor cAMP luminescence, 1 h | Potency, µM (titrated, usually from 115 µM), for inactives: at the top dose activation, hits mostly activators | 410,000 compounds, 0.075% hits | AID 743266; note: potency is the fitted concentration of half-maximal effect; nearly all actives have a fitted effect of over 55% in size
Target sequence (Q03431 whole entry, looked up): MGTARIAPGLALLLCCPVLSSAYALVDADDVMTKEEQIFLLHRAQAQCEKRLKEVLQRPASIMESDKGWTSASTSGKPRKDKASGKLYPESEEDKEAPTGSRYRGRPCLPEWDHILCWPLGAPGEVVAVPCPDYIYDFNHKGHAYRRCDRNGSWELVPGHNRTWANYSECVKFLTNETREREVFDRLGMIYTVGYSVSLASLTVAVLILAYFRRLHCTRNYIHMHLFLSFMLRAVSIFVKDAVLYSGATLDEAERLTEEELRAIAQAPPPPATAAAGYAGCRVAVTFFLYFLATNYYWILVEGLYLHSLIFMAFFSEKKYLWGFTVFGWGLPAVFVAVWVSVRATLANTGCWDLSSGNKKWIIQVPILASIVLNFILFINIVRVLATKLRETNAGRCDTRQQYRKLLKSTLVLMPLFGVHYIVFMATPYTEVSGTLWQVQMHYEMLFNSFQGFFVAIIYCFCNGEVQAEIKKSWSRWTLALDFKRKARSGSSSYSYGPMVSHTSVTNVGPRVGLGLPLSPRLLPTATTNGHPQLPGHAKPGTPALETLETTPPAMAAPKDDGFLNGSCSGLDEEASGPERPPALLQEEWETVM
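HEK-293-derived GP2 cells expressing PTHR1 and a GloSensor cAMP reporter, 3,000/well, plated overnight, given luciferin plus IBMX (each 0.5 mM as added) for 1 h at 37 °C, then compound for 1 h at 37 °C. Luminescence was read after 15 min at room temperature.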
Active calls of the source: *; i = inactive; ? = inconclusive; / = no result given; [ ] = dose if it differs, or a comment. Unless noted, calls come from the whole dose curve; as a rule, active = well fitted curve in the direction sought with a large enough effect; inconclusive = small, poorly fitted or top-dose-only effect, or another doubt; inactive = no such curve, though single readings can be large; an effect the other way counts as inactive or inconclusive.

SMILES	RXFP1 antagonist	gsp ag	gsp antagonist	RXFP1 agonist	PTHR1 ag
Cc1ccc([N+](=O)[O-])cc1N=Nc1c(-c2ccc([N+](=O)[O-])cc2)[nH]n(C(N)=S)c1=O	-6	-2%	13µM*	0%	-47%
Cc1oc2c(C)c(O)ccc2c(=O)c1-c1cnn(-c2ccccc2)c1	-6	-3%	-18%	3%	i
COC(=O)c1ccc(/C(O)=C(\C#N)c2nc3ccccc3s2)cc1	-5	11%	18µM*	1%	-30%[57.5 µM]
Cc1nn2c3c(cnc2c1-c1ccc(Cl)cc1)C(=O)CC(c1ccc(C(C)C)cc1)C3 (centres undefined)	/	/	/	2%	i
O=C1CSc2ccc(C(=O)N3CCCCC3)cc2N1	0	-18%	/	/	i
CCCCOc1ccc(-c2c(C(=O)Nc3ccccc3)c(C)[nH]c(=S)c2C#N)cc1	28	2.5µM*	15%	22µM*	i
CCOc1ccc(-c2cn(-c3ccccc3OC)c(=S)[nH]2)cc1	-20	-42%	5%	4%	i
COc1ccc(Cl)cc1NC(=O)c1cnc(N2CCCCC2)c2ccccc12	-15	/	/	1%	-57%
COc1ccc(C2=NCC(CSc3nnc(-c4ccc5c(c4)OCO5)o3)S2)cc1 (centres undefined)	15	?	28µM*	2%	?
CC(C)NC(=O)c1ccc(C=O)cc1	15	/	/	/	/
CC(=O)c1ccc(NC(=O)CCc2c(C)nn(-c3ccc4nnc(C)n4n3)c2C)cc1	5	/	/	5%	-11%
CCOc1cc(C2c3c(oc4ccccc4c3=O)C(=O)N2Cc2ccc3c(c2)OCO3)ccc1O (centres undefined)	-19	/	/	1%	-17%
CCOc1ccc(C(=O)c2cn(CC(=O)Nc3ccc(OC)cc3)c3cc4c(cc3c2=O)OCO4)cc1	/	/	/	25µM*	i
CCOc1ccc(-n2cc(-c3ccc(OC)c(OC)c3)[nH]c2=S)cc1	-76*	29%	-16%	4%	-19%
Cc1cc(Br)ccc1NC(=O)CN(C)C(=O)C1CCN(c2ncnc3sc(C)c(C)c23)CC1	-19	1%	32µM*	/	-5%
O=C(NCc1ccccc1Cl)C1CCN(S(=O)(=O)Cc2ccccc2)CC1	-7	/	/	5%	i
COc1ccccc1NS(=O)(=O)c1cccc(NC(=O)Nc2cccc(Cl)c2)c1	?	-12%	32µM*	-1%	-4%
COc1ccc(CCN2C(=S)N(C)C(=O)C2CC(=O)Nc2ccc(OC)cc2)cc1 (centres undefined)	-63*	17%	-13%	1%	-5%
CCc1ccc2[nH]c(=O)c(CN(CCN(C)C)C(=S)NCc3ccco3)cc2c1	-64*	-14%	3%	-1%	-20%
O=C(Nc1nnc(C2=COCCO2)o1)c1ccc(Cc2ccccc2)cc1	-65*	4%[15.4 µM]	4%	0%	-9%
CCOCCCNC(=S)N1CCN(c2nc(-c3ccccc3)cs2)CC1	0	-59%	50µM*	2%	-41%
CCOC(=O)c1cccc(NC(=O)c2cc3c(=O)n(C)c4ccccc4c3n2C)c1	/	/	/	?	-16%
O=C(CNC(=O)c1ccccc1)OCc1cc(=O)n2cc(Br)ccc2n1	9	5.6µM*	8%	?	i
O=C(O)c1cn(C2CC2)c2cc(Cl)c(F)cc2c1=O	-13	/	/	/	/
Brc1ccc(-c2nn3c(-c4ccco4)nnc3s2)o1	-23	?	4%	13µM*	-1%[57.5 µM]
SMILES	RXFP1 antagonist	gsp ag	gsp antagonist	RXFP1 agonist	PTHR1 ag
Cc1cccc2sc(N(CCCN(C)C)C(=O)CCc3ccccc3)nc12	-85*	-16%	12%	-1%	i
COc1ccc(Nc2nc(NCCO)nc(N3CCCC3)n2)cc1	/	/	/	/	-7%
COc1ccccc1NC(=O)c1ccc(CN2C(=O)C(C)=C(c3ccc(C)c(C)c3)S2(=O)=O)cc1	-11	/	/	1%	-17%
CCOC(=O)CSc1cc(=O)n(C)c2cc(Cl)ccc12	4	16µM*	-19%	2%	-11%
CCn1c(/C=C/c2ccccc2)nc2ccccc21	-7	-19%	?	0%	-16%[57.5 µM]
Cc1oc2cc3oc(=O)c(CC(=O)N[C@H](C(=O)N[C@@H](C(=O)O)c4ccccc4)C(C)C)c(C)c3cc2c1C	/	/	50µM*	6%	-15%
CS(=O)(=O)c1ccc(-c2cn3ccccc3n2)cc1	-4	/	/	/	/
CCn1c2ccccc2c2cc(CN3CCN(Cc4cc(OC)ccc4O)CC3)ccc21	-9	-28%	8%	3%	-83%
COc1ccc(C(C)=O)cc1CN1C(=O)NC2(CCCCCCC2)C1=O	-14	2%[15.4 µM]	-1%	0%	-8%
COc1ccc(-n2nc(C(=O)NCC(=O)NCCCN3CCOCC3)c3ccccc3c2=O)cc1OC	11	52%[15.4 µM]	33%	14µM*	-7%
O=C(c1ccc(CS(=O)Cc2ccccc2Cl)o1)N1CCN(c2cccc(Cl)c2)CC1 (centres undefined)	-40	-1%	32µM*	1%	-87%
O=C(Nc1cccc(Cl)c1Cl)c1ccc2c(c1)N(Cc1cccc(Cl)c1)C(=O)c1ccccc1S2=O (centres undefined)	13	/	/	-1%	i
COc1ccc(N=C2NC(=O)/C(=C/c3ccco3)S2)cc1	-10	-14%	-19%	-1%	-2%
CCOC(=O)N1CCN(C(=O)c2ccc(Cn3c(=S)[nH]c4cc5c(cc4c3=O)OCO5)cc2)CC1	-92*	-22%	?	-1%	i
O=C(Cn1c(=O)oc2ccccc21)NCc1ccccc1Cl	-7	/	/	0%	i
Cc1ccc(-n2nc(C(=O)Nc3ccc(Br)cc3C)c(=O)n(C)c2=O)cc1	7	/	/	-1%	-16%
COc1ccc2c(c1)C(=NNc1ccc(C(=O)O)cc1)c1cc(OC)ccc1-2	2	13µM*	-19%	1%	-49%
O=C(NCCN1CCOCC1)c1c(O)nc2ccccn2c1=O	-91*	15%	3%	17%	-23%
CCc1cccc(NC(=O)C2CCCN(c3cnccn3)C2)c1 (centres undefined)	11	-64%	-8%	1%	-3%
CC(=O)Nc1ccc(S(=O)(=O)Nc2cccc(-n3cnnn3)c2)cc1	13	7.9µM*	8%	6%	-8%
CC(C)(C)c1cc(C(=O)CCN2CCOCC2)cc(C(C)(C)C)c1O	-83*	11%[15.4 µM]	12%	0%	0%
C=CCN1C[C@H](C(=O)N(CCCN(C)C)C(=O)NCC)C[C@@H]2c3cccc4[nH]cc(c34)C[C@H]21	-9	/	/	/	/
O=S(=O)(c1ccc(Cl)cc1)N1CCC(c2ccncc2)CC1	-4	/	/	0%	-13%
CCNc1nc(N)c(C(=O)C23CC4CC(CC(C4)C2)C3)s1	-68*	-15%	-13%	4%	i
CC(C)n1c(SCC(=O)N2CCN(C(=O)c3ccco3)CC2)nc2c1c(=O)n(C)c(=O)n2C	17	82%[15.4 µM]	11%	14µM*	i
O=C(c1ccco1)N1CCNCC1	16	/	/	/	/
CC1CCN(N=Nc2nc3c([nH]2)c(=O)n(C)c(=O)n3C)CC1	27	13µM*	5%	/	i
